esBAF inh – Bmi1 luciferase reporter increase in mESCs, primary screen, esBAF inhibitor project, mouse ES cells, Bmi1 luciferase knock-in, single point; 24 h; 100% = twice the neutral-well signal; reporter increase, % at 12.5 µM; hit rate 2% among 350,000; AID 602393, 2012; in the data active = activation above about 40%;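 also: 0% = median of the plate's neutral control wells and 100% = double that signal; a rise in the Bmi1 reporter signal indicates esBAF inhibition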
Wnt act – Wnt/beta-catenin pathway activators, primary screen, cell-based, plate reader, single point | Wnt/beta-catenin reporter cell assay, activator | activation, % at 9.35 µM | hit rate 1.2% among 300,000; in the data active = activation above about 30%, passing the limit was not always enough;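 also: 0% = neutral control wells and 100% = positive control wells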
GAA850 FXN act – FXN promoter activators, primary screen, cell-based, luciferase luminescence, HEK293 lucGAA850. hit rate 0.56% among 360,000. activation, % at 6 µM. HEK293 lucGAA850 FXN promoter luciferase reporter, 24 h; percent of 10 µM SAHA response. AID 540364, 2011;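 active = activation above the average of all compounds screened plus 3 SD, cutoff fixed separately per campaign, cut at about 7.5% in these data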;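 also: 0% = DMSO wells and 100% = 10 µM SAHA wells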
AHR activator – AHR activators, primary screen, cell-based, luminescence, luciferase reporter, human. AHR-responsive luciferase reporter cells. Aryl hydrocarbon receptor (Homo sapiens), P35869. hit rate 2.5% among 320,000. activation, % at 5 µM; in the data active = activation above about 47%;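 also: 0% = vehicle wells and 100% = reference agonist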
Target sequence (P35869 whole entry, looked up): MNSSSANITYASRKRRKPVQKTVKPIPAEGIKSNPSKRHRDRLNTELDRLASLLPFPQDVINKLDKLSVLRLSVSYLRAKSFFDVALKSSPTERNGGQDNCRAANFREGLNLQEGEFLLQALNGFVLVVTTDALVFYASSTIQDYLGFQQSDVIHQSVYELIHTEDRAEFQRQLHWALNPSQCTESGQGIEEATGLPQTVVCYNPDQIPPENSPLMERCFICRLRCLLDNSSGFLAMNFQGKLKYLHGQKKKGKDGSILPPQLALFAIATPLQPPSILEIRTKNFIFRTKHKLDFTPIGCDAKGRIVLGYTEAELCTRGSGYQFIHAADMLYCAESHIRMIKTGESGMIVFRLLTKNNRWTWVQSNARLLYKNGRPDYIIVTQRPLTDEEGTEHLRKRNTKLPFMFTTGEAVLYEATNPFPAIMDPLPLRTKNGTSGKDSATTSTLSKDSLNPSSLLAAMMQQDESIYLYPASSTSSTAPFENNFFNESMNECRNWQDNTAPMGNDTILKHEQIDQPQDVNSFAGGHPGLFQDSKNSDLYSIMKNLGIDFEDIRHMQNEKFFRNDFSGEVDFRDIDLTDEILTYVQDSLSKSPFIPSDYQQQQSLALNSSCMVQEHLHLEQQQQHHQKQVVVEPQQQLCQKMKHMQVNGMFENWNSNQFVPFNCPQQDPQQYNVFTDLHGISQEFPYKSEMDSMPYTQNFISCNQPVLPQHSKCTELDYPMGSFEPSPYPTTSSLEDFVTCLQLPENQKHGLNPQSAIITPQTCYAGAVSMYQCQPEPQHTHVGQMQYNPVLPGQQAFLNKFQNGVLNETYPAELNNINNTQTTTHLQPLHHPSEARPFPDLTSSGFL
MITF TRPM1 HTS – activators of MITF-driven TRPM1 promoter reporter, primary screen, cell-based, SK-MEL-5, luciferase, single point | SK-MEL-5 TRPM1-promoter luciferase, 24 h; % of positive control, neutral wells = 0 | activation, % at 12.5 µM | hit rate 0.75% among 300,000 | AID 588334, 2011;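 active = mean activation of at least 80% with every replicate also reaching 80%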;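 also: 0% = neutral control wells and 100% = parthenolide positive control wells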
The depositor's hits bear a star; ? = inconclusive; . = no result shown. A selection: hits, their analogues and other compounds. The true share with any hit is near 4.2%.

SMILES	esBAF inh	Wnt act	GAA850 FXN act	AHR activator	MITF TRPM1 HTS
O=C(NC1CCCCC1)N(c1ccccc1)c1nnc(-c2cccc([N+](=O)[O-])c2)s1	66.0*	12.5	5.9	.	.
COc1ccccc1Nc1ncnc2c1cnn2-c1cccc(C)c1	?	35.4*	0.6	51.5*	.
COc1ccccc1NC(=O)c1oc2ccccc2c1NC(=O)c1cc(OC)c(OC)c(OC)c1	5.7	-3.6	1.1	21.2	-14.0
CCOC(=O)C1(C)NC(c2cc(OC)c(OC)c(OC)c2)C2C(=O)N(CC)C(=O)C21 (stereo not given)	-2.4	-2.4	-0.3	71.5*	-1.8
COc1ccc(Cc2nc3ccc(C(=O)NCc4cc(C)no4)cc3o2)cc1	64.6*	7.2	3.8	14.6	90.9*
C[C@@H]1CCCCO[C@H](CN(C)Cc2ccncc2)[C@H](C)CN([C@H](C)CO)C(=O)c2cc(NS(=O)(=O)c3ccccc3)ccc2O1	-1.9	.	.	.	.
O=C(COc1ccc(Cl)cc1Cl)c1ccc[nH]1	?	33.2*	5.2	10.2	72.2
Cc1nn(-c2ccccc2)c(/N=C/c2ccccc2O)c1-c1ccccc1	.	129.0*	3.4	3.7	55.9
Nc1nc2ccc(O)cc2s1	-9.5	2.3	-1.8	0.1	.
CC(C)NC(=O)N(C)C[C@H]1OCCCC[C@@H](C)Oc2ccc(NS(=O)(=O)c3ccc(F)cc3)cc2C(=O)N([C@@H](C)CO)C[C@@H]1C	-7.4	.	.	.	.
Cc1nn(-c2ccccc2)c(N)c1N=Nc1ccccc1	.	0.2	0.3	17.9	42.8
Cc1cccc(-c2nc3ccccc3c(=O)[nH]2)c1	7.9	25.7	2.5	68.2*	96.8*
O=C(C[C@H]1CC[C@@H](NC(=O)c2ccc3c(c2)OCO3)[C@H](CO)O1)NCc1ccc(F)cc1	-0.7	.	.	.	.
O=C(Nc1ccc(N2CCCC2)c(Cl)c1)c1cccnc1	48.7*	6.9	1.9	28.6	?
CC(C)NC(=O)N[C@H]1CC[C@H](CCNC(=O)C2CCOCC2)O[C@H]1CO	-1.1	.	.	.	.
C=CCn1c(-c2ccccc2)c[nH]c1=S	64.5*	42.5*	1.8	-2.0	65.3
Cn1c(=O)n(CCc2ccccc2)c(=O)c2c1nc1n2CCN1Cc1ccco1	9.4	.	-1.3	66.4*	-10.6
Cc1ccsc1/C=N/N1CCN(c2ccccc2)CC1	48.5*	18.6	7.8*	32.4	62.5
O=C1CN(C(=O)c2ccc(Br)o2)C(c2ccccc2)c2cc(Cl)ccc2N1 (stereo not given)	2.1	-2.0	-1.3	65.8*	-20.6
Cn1c(=O)c2c(SCc3cccnc3)nc(C3CC3)nc2n(C)c1=O	-9.9	-2.8	3.8	74.5*	.
COc1ccc(NC(=O)N(C)C[C@H]2Oc3c(NC(=O)c4cc(C)nn4C)cccc3C(=O)N([C@H](C)CO)C[C@@H]2C)cc1	3.7	.	.	.	.
CCCC(=O)Nc1ccc2c(c1)C(=O)N(C)C[C@H](OC)[C@H](C)CN(CC1CCCC1)[C@H](C)CO2	-4.4	.	.	.	.
COc1ccc(/C=C/c2cc(O)cc(O[C@@H]3O[C@H](CO)[C@@H](O)[C@H](O)[C@H]3O)c2)cc1O	-24.5	72.3*	0.2	.	.
O=C(Nc1ccccc1)N[C@@H]1CC[C@H](CCNS(=O)(=O)c2cccc(F)c2)O[C@@H]1CO	1.2	.	.	.	.
C[C@H](CO)N1C[C@H](C)[C@H](CN(C)S(=O)(=O)c2cn(C)cn2)Oc2ccc(NC(=O)CCCCCC(=O)Nc3ccccc3N)cc2CC1=O	-0.6	.	.	.	.
SMILES	esBAF inh	Wnt act	GAA850 FXN act	AHR activator	MITF TRPM1 HTS
COc1ccc(C(=O)O/N=C(\N)c2ccccn2)cc1	-71.0	-0.3	-8.1	-4.7	-79.6
O=C(Nc1scc(-c2ccccc2)c1C(=O)O)c1ccco1	26.5	10.1	1.8	5.1	13.2
C[C@@H]1CN([C@H](C)CO)C(=O)c2cc(-c3cccc(F)c3)cnc2O[C@H]1CN(C)C(=O)C1CCCCC1	-2.1	.	.	.	.
Cc1cccc(-c2nc(C#N)c(NCc3ccco3)o2)c1	58.6*	31.8*	4.0	11.6	.
COc1ccc(CCNC(=O)CSc2nc3ccsc3c(=O)n2Cc2ccccn2)cc1OC	42.9*	3.5	1.0	.	.
Cc1cc(N2CCN(c3ncccn3)CC2)nc2c(C)cccc12	4.0	1.5	0.2	71.7*	-9.6
O=C1CSC(=S)N1N=Cc1c[nH]c2ccc(Br)cc12	-4.9	-3.4	0.8	.	.
C[C@@H]1CCCCO[C@@H](CN(C)C(=O)Nc2ccc(C(F)(F)F)cc2)[C@H](C)CN([C@@H](C)CO)C(=O)c2cc(NC(=O)NC3CCCCC3)ccc2O1	-1.1	.	.	.	.
